Among the data in PubChem BioAssay (NCI) are growth values, retold here.

Some test systems named below: NCI-H23 lung; NCI-H226 lung; HOP-62 NSCLC; NCI-H460 lung; HOP-92 NSCLC; NCI-H522 lung; A549/ATCC NSCLC; 786-0 renal; COLO 205 colon; NCI-H322M lung.
What all share (test): NCI-60 one-dose screen, 48 h (100 = growth as untreated, 0 = no growth, -100 = all killed)
Conditions in all cases: 10 µM

This is part of a sample that, as a whole, favours compounds with a hit. Of some 83,000 tested, about 20% had one in any assay.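 Plates (96-well) were seeded with cells, treated with compound at one concentration, and incubated for 48 hours before percent growth was determined.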 A number with no mark means an inactive call. Activity calls are given as the source filed them. Rule for the calls: active = growth percent below 10; inactive = the rest.

On to `NC(=O)c1cc([N+](=O)[O-])c(Cl)c([N+](=O)[O-])c1Cl`, for which the growth in the assay on NCI-H23 lung was 25.6%; in the assay on NCI-H226 lung it was 59.7%; in the assay on HOP-62 NSCLC, 35.9%; in the assay with NCI-H460 lung, 72.2%; in the assay with HOP-92 NSCLC it was -52.2% (active); in the assay on NCI-H522 lung, -82.4% (active). Moreover, the growth was 89.6% in the assay with A549/ATCC NSCLC, 13.2% in the assay with 786-0 renal and -54.1% (active) in the assay on COLO 205 colon.

`Cc1ccc(NC(=O)CBr)cc1`: the growth is 91.7% in the assay with NCI-H23 lung; 103% with NCI-H226 lung; 105% in the assay with NCI-H460 lung; 96% in the assay on HOP-92 NSCLC; -55.6% (active) in the assay with NCI-H522 lung; 107% with 786-0 renal. In addition, the growth in the assay on COLO 205 colon was 108%.

On to `COc1cc([N+](=O)[O-])c2ncccc2c1[N+](=O)[O-]`, for which the growth was 73.4% with NCI-H23 lung; 77.1% in the assay with NCI-H226 lung; 105% in the assay with HOP-62 NSCLC; 87.3% in the assay on NCI-H460 lung; 95.7% in the assay on HOP-92 NSCLC; -47.9% (active) in the assay on NCI-H522 lung. For the same compound, the growth is 97.9% with A549/ATCC NSCLC, 77.7% in the assay with 786-0 renal and 86.1% in the assay with COLO 205 colon.

With `C[CH2][Hg][S]c1ccccc1C(=O)O`, the growth in the assay with NCI-H23 lung was 11.3%; with NCI-H226 lung, -53.4% (active); in the assay with HOP-62 NSCLC it was 47.2%; with NCI-H460 lung it was 36%; in the assay on NCI-H522 lung, -77.2% (active); in the assay on A549/ATCC NSCLC, 35%. The growth in the assay on 786-0 renal is 1.68% (active); in the assay with COLO 205 colon, -100% (active).

Take `COC(=O)C1C(O)C(C)C(O)C(C)/C=C\C=C(C)C(=O)Nc2c(C)c(OC(C)=O)c3c(c2O)C(=O)C(C)=C2OCOC(=C23)C(C)=CC(C)(O)C(O)C(C)C1O` (configuration not stated): the growth in the assay on NCI-H23 lung is 97.6%; in the assay on NCI-H226 lung, 99.2%; in the assay on HOP-62 NSCLC, 96.8%; in the assay on NCI-H460 lung it was 111%; in the assay on NCI-H522 lung, 59.1%; in the assay on A549/ATCC NSCLC it was 98.5%. For the same compound, the growth in the assay on 786-0 renal was 107%; with COLO 205 colon, 94.7%.

For `CC(C)(C)OOC(=O)/C=C\C(=O)OOC(C)(C)C`, the growth was 103% in the assay on NCI-H23 lung; 102% with NCI-H226 lung; 97.7% in the assay on HOP-62 NSCLC; 109% in the assay with NCI-H460 lung; 88.3% in the assay on HOP-92 NSCLC; 107% with NCI-H522 lung. Besides, the growth in the assay with A549/ATCC NSCLC is 110%; with 786-0 renal, 108%; in the assay on COLO 205 colon, 110%.

For the compound `Oc1c(I)cc(I)cc1I`, the growth in the assay on NCI-H226 lung was 98.6%; in the assay with NCI-H322M lung, 110%; in the assay on HOP-62 NSCLC it was 103%; in the assay with NCI-H460 lung, 105%; in the assay on HOP-92 NSCLC it was 106%; with A549/ATCC NSCLC it was 106%. For the same compound, in the assay with COLO 205 colon, the growth is 116%.

Regarding `O=S(=O)(F)c1ccc(Cl)cc1`, the growth was 100% with NCI-H23 lung; 109% in the assay with NCI-H226 lung; 106% in the assay with HOP-62 NSCLC; 113% with NCI-H460 lung; 86.8% in the assay on HOP-92 NSCLC; 101% in the assay with NCI-H522 lung. Further, the growth in the assay with A549/ATCC NSCLC was 98.3%; with 786-0 renal, 107%; in the assay on COLO 205 colon, 107%.

Turning to `COc1ccc(/C=C(\C)[N+](=O)[O-])cc1OC`, the growth in the assay on NCI-H23 lung is 64.7%; with NCI-H226 lung it was 68.9%; in the assay on HOP-62 NSCLC, 63%; in the assay on HOP-92 NSCLC, -9.49% (active); with NCI-H522 lung it was -69.4% (active); in the assay on A549/ATCC NSCLC it was 36.3%. In addition, the values for the growth in the assay on 786-0 renal and with COLO 205 colon were -44.2% (active) and -80.5% (active), respectively.

As to `COc1cc(/C=C/[N+](=O)[O-])cc(Br)c1OC`, the growth in the assay with NCI-H23 lung is -67.9% (active); in the assay on NCI-H226 lung, -18.3% (active); in the assay on HOP-62 NSCLC, 59.5%; in the assay with HOP-92 NSCLC, 72.6%; with NCI-H522 lung it was -71.5% (active); in the assay on A549/ATCC NSCLC, 57.2%. Also, the values for the growth in the assay with 786-0 renal and in the assay on COLO 205 colon were -56.7% (active) and 17.5%, respectively.

With `CN(CCCl)c1ccc(/C=C/C2=[N+](C)c3ccccc3C2(C)C)cc1`, the growth was 9.42% (active) with NCI-H23 lung; 46.6% with NCI-H226 lung; 41.1% in the assay with HOP-62 NSCLC; 17.7% in the assay on NCI-H460 lung; 31.1% in the assay on HOP-92 NSCLC; 30.4% in the assay on NCI-H522 lung. The growth is 31.8% in the assay on A549/ATCC NSCLC, 57.6% in the assay with 786-0 renal and -7.09% (active) in the assay on COLO 205 colon.

With `CCOP(=O)(OCC)C(O)c1ccccc1Cl` (configuration not stated), the growth is 99.4% in the assay on NCI-H23 lung; 98.1% in the assay with NCI-H226 lung; 109% in the assay on HOP-62 NSCLC; 102% with NCI-H460 lung; 95.7% in the assay with NCI-H522 lung; 105% in the assay with A549/ATCC NSCLC. Also, the growth in the assay on 786-0 renal was 102%; with COLO 205 colon it was 107%.

Take `NC(=O)c1cc([N+](=O)[O-])c(Cl)c([N+](=O)[O-])c1`: the growth is 88.6% with NCI-H23 lung; 102% in the assay on NCI-H226 lung; 105% in the assay with HOP-62 NSCLC; 107% in the assay with NCI-H460 lung; 14.1% in the assay on HOP-92 NSCLC; -4.01% (active) in the assay on NCI-H522 lung. Besides, the growth was 98.4% in the assay with A549/ATCC NSCLC, 91.2% with 786-0 renal and -71.1% (active) in the assay with COLO 205 colon.

As to `COc1cc(/C=C/[N+](=O)[O-])cc(OC)c1OC`, the growth in the assay on NCI-H23 lung is 45%; in the assay on HOP-62 NSCLC, 16.8%; with NCI-H460 lung, 6.31% (active); in the assay with HOP-92 NSCLC, 58.1%; in the assay on NCI-H522 lung it was -54.8% (active); with A549/ATCC NSCLC, 54.2%. In addition, the growth with 786-0 renal was -48% (active); in the assay with COLO 205 colon it was -53.4% (active).

As to `CC(=O)Nc1c2sscc-2n(C)c1=O`, the growth in the assay with NCI-H23 lung was -95.3% (active); with NCI-H226 lung, -100% (active); in the assay with HOP-62 NSCLC it was -100% (active); in the assay on NCI-H460 lung, -77.4% (active); with NCI-H522 lung, -90.8% (active); in the assay on A549/ATCC NSCLC, -65% (active). Besides, the growth with 786-0 renal is -100% (active); in the assay on COLO 205 colon, -87.1% (active).

On to `COC12c3c(C)cc(O)c4c(=O)occ(c34)C(=O)C1C13COC(=O)c4c(O)cc(C)c(c41)C(=O)C2C3OC(C)=O` (configuration not stated), for which the growth with NCI-H23 lung is 99.7%; in the assay with NCI-H226 lung, 100%; in the assay with HOP-62 NSCLC it was 82.3%; in the assay on NCI-H460 lung it was 97.9%; in the assay with HOP-92 NSCLC, -9.88% (active); in the assay on A549/ATCC NSCLC, 107%. The growth with 786-0 renal was 95.7%; in the assay with COLO 205 colon, 103%.
